Results reported in the supplement of paper PMC6555819.

Experiments:
Assay in all cases: PBM binding z-score (relative to random genomic background probes); higher = stronger binding; sequences stand for … in GC…GCGATTGACAGCGTAGAATGAAGG
[1] = system: FXR:RXRa (NR concentration 270 nM, RXRa partner concentration 90 nM)
Method in brief: (§1)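 On custom Agilent 4×180K arrays, double-stranded probes with 34-nt variable regions carried direct-repeat seeds, single-nucleotide variants, half-site ablations or random human genomic background. Ligand-free nuclear receptor dimers were applied for 1 h, and binding was read with antibodies against each partner (one per run). Binding z-scores come from regression-normalized fluorescence, with the random background probes as reference.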

[2] = system: LXRa:RXRa (NR concentration 270 nM, RXRa partner concentration 90 nM)
Method in brief: as §1

[3] = system: LXRa homodimer (NR concentration 270 nM)
Method in brief: as §1

[4] = system: LXRb:RXRa (NR concentration 270 nM, RXRa partner concentration 90 nM)
Method in brief: as §1

[5] = system: LXRb homodimer (NR concentration 270 nM)
Method in brief: as §1

[6] = system: PPARa:RXRa (NR concentration 270 nM, RXRa partner concentration 90 nM)
Method in brief: as §1

[7] = system: PPARg:RXRa (NR concentration 180 nM, RXRa partner concentration 90 nM)
Method in brief: as §1

[8] = system: PPARg:RXRa 270nM:90nM, anti-RXR (NR concentration 270 nM, RXRa partner concentration 90 nM)
Method in brief: as §1

[9] = system: PPARg:RXRa 30nM:10nM, anti-RXR (NR concentration 30 nM, RXRa partner concentration 10 nM)
Method in brief: as §1

[10] = system: PPARg:RXRa 90nM:30nM, anti-RXR (NR concentration 90 nM, RXRa partner concentration 30 nM)
Method in brief: as §1

[11] = system: PPARg:RXRa DBDmut IVT, anti-RXR (DBD mutation: RXRa K156A/R161A, NR concentration 270 nM, RXRa partner concentration 90 nM)
Method in brief: as §1

[12] = system: PPARg:RXRa IVT, anti-PPARg (NR concentration 270 nM, RXRa partner concentration 90 nM)
Method in brief: as §1

[13] = system: PPARg DBDmut:RXRa IVT, anti-PPARg (DBD mutation: PPARg1 K132A/R137A, NR concentration 270 nM, RXRa partner concentration 90 nM)
Method in brief: as §1

[14] = system: PPARg DBDmut IVT, anti-PPARg (DBD mutation: PPARg1 K132A/R137A, NR concentration 270 nM)
Method in brief: as §1

[15] = system: PPARg homodimer (NR concentration 180 nM)
Method in brief: as §1

[16] = system: PXR:RXRa (NR concentration 270 nM, RXRa partner concentration 90 nM)
Method in brief: as §1

[17] = system: PXR homodimer (NR concentration 270 nM)
Method in brief: as §1

[18] = system: RARa:RXR (NR concentration 270 nM, RXRa partner concentration 90 nM)
Method in brief: as §1

[19] = system: RARa homodimer (NR concentration 270 nM)
Method in brief: as §1

[20] = system: RARb:RXRa (NR concentration 270 nM, RXRa partner concentration 90 nM)
Method in brief: as §1

| Sequence | PBM binding z-score [1] | PBM binding z-score [2] | PBM binding z-score [3] | PBM binding z-score [4] | PBM binding z-score [5] | PBM binding z-score [6] | PBM binding z-score [7] | PBM binding z-score [8] | PBM binding z-score [9] | PBM binding z-score [10] | PBM binding z-score [11] | PBM binding z-score [12] | PBM binding z-score [13] | PBM binding z-score [14] | PBM binding z-score [15] | PBM binding z-score [16] | PBM binding z-score [17] | PBM binding z-score [18] | PBM binding z-score [19] | PBM binding z-score [20] |
| --- | --- | --- | --- | --- | --- | --- | --- | --- | --- | --- | --- | --- | --- | --- | --- | --- | --- | --- | --- | --- |
| ACTTACGGGTCAACGAGGTTATAGCTCGCGTATA | 7.28 | 5.05 | 0.77 | 4.4 | 0.524 | 5.72 | 5.51 | 5.57 | 2.36 | 4.17 | 3.43 | 4.16 | 1.04 | 0.353 | 3.06 | 5.45 | 2.82 | 5.16 | 0.0894 | 4.36 |
| TCAGAGAGGTGAAGGTAACTCAGGTACGCAGTCG | 1.22 | 2.12 | -0.198 | 0.909 | -0.432 | 2.27 | 1.23 | 2.64 | 3.84 | 3.09 | 3.17 | 2.38 | 0.0231 | -0.235 | 0.67 | 0.893 | -0.409 | 1.49 | -0.115 | 2.07 |
| TGTCAAAGTTCAAAGGTAACCTAAGTATCCACAC | 7.3 | 6.43 | 4.99 | 5.02 | 2.06 | 6.03 | 8.74 | 7.74 | 5.57 | 7.47 | 0.886 | 4.82 | 1.02 | 0.289 | 3 | 5.7 | 4.14 | 6.39 | 1.28 | 5.09 |
| TCGAGTAGGTTAGTCGGGGAATTCAGCCAACATA | -0.0396 | -0.257 | -0.394 | -0.065 | -0.946 | 0.287 | -0.188 | 0.615 | 0.883 | 0.675 | 2.15 | 1.62 | -0.453 | -0.828 | -0.2 | -0.311 | -0.47 | -0.102 | -0.0152 | -0.105 |
| ATCTCAAGGTAAAGATAGTTCAGTGAATGCAAAT | 0.707 | 5.22 | 0.562 | 1.38 | 0.331 | 0.546 | 0.372 | 0.508 | 0.448 | 0.296 | 0.21 | 0.461 | 0.586 | 1.27 | 0.584 | 2 | 1.05 | 0.797 | 0.976 | 1.16 |
| CGAACTAGGTCAGAATAGGACAGTGAAGGATGAT | 1.39 | 0.992 | -0.0335 | 0.45 | -0.693 | 3.02 | 5.03 | 4.31 | 1.81 | 3.36 | 6.67 | 6.96 | 2.83 | 1.87 | 0.535 | 0.652 | 0.356 | 1.01 | 0.988 | 2.73 |
| CCTCGGAGGACATCAGGAGGTCAGAGCTGCCAGA | 1.63 | 1.87 | 1.11 | 1.17 | -0.894 | 1.93 | 0.267 | 0.414 | -0.801 | -0.136 | -0.368 | 0.307 | -1.23 | -1.84 | 1.23 | 2.19 | 0.0732 | 2.43 | 0.115 | 2.74 |
| CAAATTAGGTCACAGAGGTCAAAGTCCGTGCGTA | 7.48 | 6.57 | 7.83 | 6.26 | 2.94 | 6.44 | 9.76 | 8.05 | 6.42 | 8.29 | 8.01 | 8.49 | 2.82 | 1.45 | 5.32 | 6.74 | 11.4 | 7.4 | 3.41 | 5.27 |
| CTCGAAAGGTCGGTTGAGGTGAGTATCCGGATAA | 2.5 | 1.81 | -0.338 | 1.44 | 0.0486 | 2.71 | 0.0243 | 1.33 | -0.0688 | 0.975 | 0.135 | 0.893 | -0.0361 | -0.258 | 1.02 | 2.98 | -0.135 | 2.21 | -0.322 | 3.18 |
| TCAAGTTGGTCAAAGGTCACACACTCGAAATGCG | 6.18 | 5.75 | 3.72 | 5.56 | 1.33 | 6.41 | 11.2 | 9.6 | 10 | 10.6 | 3.5 | 6.22 | 1.33 | 1.21 | 5.18 | 5.91 | 1.87 | 7.41 | 2.74 | 5.12 |
| CCTTACGCGTCACTCCAGGTTATAGCATCGGAGT | 1.11 | 4.05 | 1.55 | 1.36 | 0.803 | 0.54 | 0.559 | -0.0823 | -0.223 | -0.192 | 0.0955 | 0.368 | 0.286 | 1 | 1.16 | 0.484 | 0.825 | 0.345 | 0.837 | 0.333 |
